# Where “and” joins values, the source holds several entries; their conditions need not be identical. Equal values may be shown once. Over roughly 5,300 compounds, “PER2::LUC luminescence relative to vehicle control” has its median near 0.96; the highest 2% begin near 1.3. This is one part of a sample in which the highest values are shown more often than they occur.
# System: mPer2Luc MEF
# Test: PER2::LUC luminescence relative to vehicle control (fold of vehicle); higher = higher PER2::LUC reporter signal
# Conditions: 10 µM
# Summary of the method: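 Each value gives PER2::LUC luminescence as fold of vehicle control, measured with the ONE-Glo luciferase assay system in mouse embryonic fibroblasts carrying the mPer2Luc reporter. Cells grown in DMEM with 10% FBS at 37 °C and 5% CO2 were seeded at ~3000 per well in 384-well plates. Library compounds were added at 10 μM 48 h later, and readings were taken 24 h and 30 h after treatment.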
SMILES,PER2::LUC luminescence (time after treatment 24 h),PER2::LUC luminescence (time after treatment 30 h)
COc1ccc(-c2cc(=O)c3c(O)cc(OC)cc3o2)cc1,1.29,1.46
O=C(Nc1ccccc1)C12C=C1C(=NO)c1ccccc1O2 (centres undefined),1.08,0.974
CCCCC(=O)O[C@]1(C(=O)CO)[C@@H](C)C[C@H]2[C@@H]3CCC4=CC(=O)C=C[C@]4(C)[C@@]3(F)[C@@H](O)C[C@@]21C,0.684 and 0.795,1.37 and 1.15
CCCCCCOc1ccccc1C(N)=O,1.33,1.53
CCC(=O)O[C@]1(C(=O)CCl)[C@@H](C)C[C@H]2[C@@H]3CCC4=CC(=O)C=C[C@]4(C)[C@@]3(F)[C@@H](O)C[C@@]21C,0.711,1.08
CC(C)c1noc(C2CCN(c3ncnc(Nc4ccc(S(C)(=O)=O)cc4F)c3[N+](=O)[O-])CC2)n1,0.972,0.789
CC1CCC(C(C)C)C(O)C1 (racemic),1.02,1.25
CC(=O)OC[C@@]1(O)C[C@@]23CC[C@@H]4c5ccoc5C=C[C@@]4(C)[C@@H]2CC[C@@H]1C3,1.02,0.958
C/C1=C/CCC(C)(O)/C=C\C(C(C)C)C(OC(=O)c2ccc(O)cc2)C1 (centres undefined),1.06,1.07
CNc1ncnc2c1ncn2[C@@H]1O[C@H](CO)[C@@H](O)[C@H]1O,0.974,1.04
c1ccc(-c2ccc(C(c3ccccc3)n3ccnc3)cc2)cc1 (centres undefined),1.45,1.32
CC(=O)N[C@H]1[C@H]([C@H](O)[C@H](O)CO)OC(O)(C(=O)O)C[C@@H]1O (some centres undefined),1.03,0.921
OCC1OC(n2cnc3c(NC4CCCCC4)ncnc32)C(O)C1O (centres undefined),0.986,1.02
O=C1/C(=C/c2ccc(O)c(O)c2)Oc2c1ccc(O[C@@H]1O[C@H](CO)[C@@H](O)[C@H](O)[C@H]1O)c2O,0.983,0.93
O=C1NC(=O)/C(=C/c2cccc(C(F)(F)F)c2)S1,1.02,1.06
CC1(C)S[C@@H]2[C@H](NC(=O)[C@H](N)c3ccccc3)C(=O)N2[C@H]1C(=O)O,1.04 and 0.885,0.911 and 0.808
C=CC(C1=CC(=O)C(OC)=CC1=O)c1ccc(O)cc1 (centres undefined),0.816,0.863
CC1(C)[C@@H](OC(=O)CCC(=O)O)CC[C@]2(C)[C@H]3C(=O)C=C4[C@@H]5C[C@@](C)(C(=O)O)CC[C@]5(C)CC[C@@]4(C)[C@]3(C)CC[C@@H]12,0.965 and 0.646,0.891 and 1.01
C=CC(C1=CC(=O)C(OC)=CC1=O)c1ccc(OC)cc1 (centres undefined),1.16,1.02
COc1ccc2[nH]c([S@@+]([O-])Cc3ncc(C)c(OC)c3C)nc2c1,1.02 and 1.01 and 1.11,1.01 and 0.923 and 1.08
N#Cc1nccc(Oc2cccc(-c3ccc(CN)cc3)c2)n1,0.994,1.14

SMILES,PER2::LUC luminescence (time after treatment 24 h),PER2::LUC luminescence (time after treatment 30 h)
Cn1c([N+](=O)[O-])cnc1COC(N)=O,1.15,1.27
CC1(C)[C@@H](O)CC[C@]2(C)[C@H]3C(=O)C=C4[C@@H]5C[C@@](C)(C(=O)O)CC[C@]5(C)CC[C@@]4(C)[C@]3(C)CC[C@@H]12,1.22 and 0.966,1.5 and 0.907
Clc1ccc(COC(Cn2ccnc2)c2ccc(Cl)cc2Cl)cc1 (centres undefined),1.26 and 1.03,1.35 and 1.25
CCCC(=O)OCc1ccc(OC(=O)/C=C(C)/C=C/C=C(C)/C=C/C2=C(C)CCCC2(C)C)cc1,1.02,1.16
CN1CCc2ccccc2Cc2[nH]c3ccccc3c2CC1,1.11,0.824
c1ccc2[nH]ncc2c1,0.963,0.985
Cc1occc1C(=O)n1ccnc1,0.986,0.971
O=C(Nc1ccc(C(O)(C(F)(F)F)C(F)(F)F)cc1)c1ccc(C(F)(F)F)cc1,0.687,0.47
Cc1cccc(C#Cc2ccccc2)n1,1.56 and 1.59 and 1.5,1.16 and 1.75 and 1.47
CC1=C(/C=C/C(C)=C\C=C\C(C)=C\C(=O)O)C(C)(C)CCC1,2.08,1.87
COc1cc([C@@H]2CC(=O)c3c(O)cc(O)cc3O2)ccc1O,0.985,0.942
O=C(O)c1ccc2c(c1)nc(Nc1cccc(Cl)c1)c1ccncc12,0.795,1.39
O=C(O[C@H]1[C@H](Oc2ccccc2COC(=O)C2(O)C=CCCC2=O)O[C@H](CO)[C@@H](O)[C@@H]1O)c1ccccc1 (some centres undefined),0.824,0.676
CCCCC[C@H](O)/C=C/[C@@H]1[C@@H](C/C=C\CCCC(=O)O)[C@H](O)C[C@H]1O,1.1,1.1
C[C@@H]1O[C@@H](OC[C@H]2O[C@@H](Oc3cc(O)c4c(=O)cc(-c5ccc(O)cc5)oc4c3)[C@H](O)[C@@H](O)[C@@H]2O)[C@H](O)[C@H](O)[C@H]1O,0.948,0.927
NC(=O)c1cccc(NC(=O)/C=C/c2c[nH]c3ccccc23)c1,1.08,1.06
NC(=O)c1ncn([C@@H]2O[C@H](CO)[C@@H](O)[C@H]2O)c1N,1.32 and 0.733,1.18 and 0.988
COc1ccc(/C=C/C(=O)c2ccc(O)cc2O)cc1,1.51,1.56
COc1ccc(-c2c(O)c3c(OC)c4c(cc3oc2=O)OC(C)(C)C=C4)cc1,1.5,1.46
CC(=O)Nc1ccc(C(=O)Nc2ccccc2N)cc1,0.744,0.677
c1ccc2c3c([nH]c2c1)[C@H]1[C@@H]2CC[C@@H]([C@@H]4CCCN[C@@H]42)N1CC3,1.23,1

SMILES,PER2::LUC luminescence (time after treatment 24 h),PER2::LUC luminescence (time after treatment 30 h)
CC1(C)CCC[C@](C)([C@H]2CC[C@]3(C)[C@@H]2[C@H](O)C[C@@H]2[C@@]4(C)CC[C@H](O)C(C)(C)[C@@H]4CC[C@]23C)O1,1.02,1.02
C/C=C/C(=O)N1C(=O)OC[C@@H]1Cc1ccccc1,0.864,0.846
CC(C)Cc1ccc(C(C)C(=O)O)cc1 (racemic),1.12,0.938
OCC1OC(O)CC(O)C1O (centres undefined),1.15,0.973
COc1cc(-c2ccc(=O)[nH]n2)ccc1OC(F)F,0.97,0.924
CN1C(=O)N[C@H](Cc2c[nH]c3c(Cl)cccc23)C1=O,0.87,0.819
O=c1cc(-c2ccccc2)oc2cccc(O)c12,1.25,1.42
C=C[C@@](C)(O)CC[C@H]1C(=C)CC[C@H]2C(C)(C)CCC[C@]12C,0.946,0.911
O=C(Nc1ncc([N+](=O)[O-])s1)c1ccccc1O,1.45,1.73
COC(=O)C1=CO[C@@H](O[C@@H]2O[C@H](CO)[C@@H](O)[C@H](O)[C@H]2O)[C@H]2[C@@H]1C(=O)C[C@@H]2C,0.968,0.979
O=[N+]([O-])c1cc(C(F)(F)F)cc([N+](=O)[O-])c1NNC(=S)Nc1ccc(F)cc1,0.67,0.671
CCc1c(C(=O)NNC(=O)[C@H](O)c2cc(F)cc(F)c2)ccc(O)c1C,1,0.957
COc1ccc(-c2cc(=O)c3c(O)cc(O)cc3o2)cc1,1.41,1.56
COc1ccc(C2=N[C@@H](c3ccc(Cl)cc3)[C@@H](c3ccc(Cl)cc3)N2C(=O)N2CCNC(=O)C2)c(OC(C)C)c1 (racemic),0.971,0.948
CCC[C@@H]1C[C@@H](C(=O)N[C@@H]([C@H]2O[C@H](SC)[C@H](O)[C@@H](O)[C@H]2O)[C@@H](C)O)N(C)C1,0.932 and 0.965,0.909 and 0.803
CCCCCCCCCCCCCCCCCC(=O)OC(CC(=O)O)C[N+](C)(C)C (racemic),0.909,0.786
O=C(Nc1ccc(OC(F)(F)F)cc1)c1sccc1NCc1ccnc2ccccc12,1.76,1.99
NC(=O)[C@@H]1CC[C@H](c2ccc(OCc3ccccc3F)cc2)N1,0.937,1.12
O=C1Nc2nc(-c3c(O)cccc3OCC3CC3)cc([C@@H]3CCCNC3)c2CO1,0.574,0.66
CC(=O)c1ccc2c(c1)C1C=CCC1C(c1cc3c(cc1Br)OCO3)N2 (centres undefined),1.02,0.942
CC(=O)CCCCn1cnc2c1c(=O)n(C)c(=O)n2C,0.931,0.944

SMILES,PER2::LUC luminescence (time after treatment 24 h),PER2::LUC luminescence (time after treatment 30 h)
NC(=O)C[n+]1cccc(C(=O)O)c1,1.18,1.08
CC[N+](CC)(CC(=O)Nc1c(C)cccc1C)Cc1ccccc1,0.988,0.901
COc1ccc(C(C)=O)c(O)c1,0.967,0.936
COc1ccccc1-c1coc2cc(O)ccc2c1=O,1.14,1.04
COc1ccc(-c2cc(=O)c3c(O)c(OC)c(OC)c(OC)c3o2)cc1,1.03,1.16
COc1ccc2c(=O)c(CC(=O)O)coc2c1,0.908,0.978
O=C(Nc1ccc(Cl)cc1CN1C(=O)c2ccccc2C1=O)c1ccccc1O,1.03,1.02
CO[C@@H]1[C@@H](O[C@@H]2O[C@H](C)[C@@H](O[C@H]3C[C@@](C)(O)[C@@H](OC(=O)CC(C)C)[C@H](C)O3)[C@H](N(C)C)[C@H]2O)[C@@H](CC=O)C[C@@H](C)[C@@H](O)/C=C/C=C/C[C@@H](C)OC(=O)C[C@H]1O,0.929,1.07
N=C(N)SCc1ccc(CSC(=N)N)s1,1.01 and 0.976,1.01 and 0.977
N[C@](CCCCB(O)O)(CCN1CCCCC1)C(=O)O,1.07,1.08
O=c1c(N=Nc2ccc(CS(=O)(=O)O)cc2)c(-c2ccc(C[N+](=O)[O-])cc2)[nH]n1-c1ccccc1,1.09,1.08
Cc1ccc(O)cc1Nc1ccnc(Nc2cccc(C(N)=O)c2)n1,1.05,1.02
N#Cc1ccc(C(c2ccc(C#N)cc2)n2cncn2)cc1,0.794,1.11
CC1=CC(=O)C(C(C)C)=C/C1=N/OC(=O)c1ccccc1C,1.11,0.994
Nc1ccc(CCNc2ncnc3c2ncn3C2OC(CO)C(O)C2O)cc1 (centres undefined),0.951,0.857
O=c1c2ccccc2nc2n1CCc1c-2[nH]c2ccccc12,1.36,1.51
OCC12COC(c3ccc(F)cc3)N1C(c1ccc(F)cc1)OC2 (centres undefined),1.07,1.03
Nc1nc(NC2CC2)c2ncn([C@H]3C=C[C@@H](CO)C3)c2n1,1.23 and 1.48,1.32 and 1.75
O=C(O)/C=C/c1ccc(O)c(O)c1,0.886,0.894

# Reference: the supplement of paper PMC9334596
